# From PubChem BioAssay (NCI)
# “And” between values parts separate entries of the source, which are not always exact repeats. Equal entries are not always repeated. The panel holds about 79,000 compounds, 15% with a hit somewhere; the sample as a whole holds those more often. More than one record can exist for a structure, and the calls need not agree. The source made the active and inactive calls. Cut-off read from the data, not from the text of the source: active = growth inhibition above about 70%; inactive = the rest.
# Tests used:
# [1] = NCI Yeast Anticancer Drug Screen. Data for the rad50 strain (AID 155);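 note: 0% = growth of vehicle-only cultures of the same strain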; conditions: S. cerevisiae rad50 strain growth inhibition, stronger effect = higher value
# Procedure, shortened: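 Genetically altered yeast (DNA repair pathway); compound treatment; growth inhibition vs vehicle ctrl.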
# [2] = NCI Yeast Anticancer Drug Screen. Data for the mec2-1 strain (AID 157); conditions: S. cerevisiae mec2-1 strain, stronger effect = higher value
# Procedure, shortened: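 Each compound was tested on mec2-1 yeast, a strain altered in DNA damage repair or cell cycle control. Growth inhibition is reported relative to vehicle.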
# [3] = NCI Yeast Anticancer Drug Screen. Data for the sgs1 mgt1 strain (AID 161);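 note: 0% = growth of cultures given vehicle only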; conditions: S. cerevisiae sgs1 mgt1 strain, stronger effect = higher value
# Procedure, shortened: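 Read-out: growth inhibition vs vehicle controls. Cells: mutant yeast strain deficient in DNA damage repair.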
# [4] = NCI Yeast Anticancer Drug Screen. Data for the cln2 rad14 strain (AID 165);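 note: 0% = growth equal to vehicle treated cultures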; conditions: S. cerevisiae cln2 rad14 strain, stronger effect = higher value
# Procedure, shortened: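 Test compounds were added to cln2 rad14 yeast cultures; inhibition of growth was then determined by comparison with vehicle treatment.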
# [5] = NCI Yeast Anticancer Drug Screen. Data for the bub3 strain (AID 167); conditions: S. cerevisiae bub3 mutant strain, stronger effect = higher value
# Procedure, shortened: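 Yeast carrying a defined mutation is treated with each compound, and growth is compared with that of vehicle-exposed cells to give inhibition.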
# [6] = NCI Yeast Anticancer Drug Screen. Data for the mlh1 rad18 strain (AID 175); conditions: S. cerevisiae mlh1 rad18 strain growth inhibition, stronger effect = higher value
# Procedure, shortened: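 Inhibition values reflect reduced growth of mutant yeast versus vehicle-treated controls following compound exposure; the mutations affect DNA damage repair.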
# [7] = NCI Yeast Anticancer Drug Screen. Data for the rad50EPP+ strain (AID 151);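 note: 0% = growth of vehicle-treated control cultures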; conditions: S. cerevisiae rad50 mutant strain, stronger effect = higher value
# Procedure, shortened: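 Genetically defined yeast (rad50EPP+, DNA damage repair alteration) is grown with compound, and inhibition of growth is expressed relative to vehicle-treated controls.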
# [8] = NCI Yeast Anticancer Drug Screen. Data for the mgt1 strain (AID 153); conditions: S. cerevisiae mgt1 mutant growth inhibition, stronger effect = higher value
# Procedure, shortened: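 In the mgt1 strain, test compounds were added and growth inhibition was determined relative to vehicle-treated controls.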
# [9] = NCI Yeast Anticancer Drug Screen. Data for the rad14 strain (AID 159);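 note: 0% = growth of vehicle-treated control cultures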; conditions: S. cerevisiae rad14 strain growth inhibition, stronger effect = higher value
# Procedure, shortened: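 Test compounds were applied to a repair-deficient yeast strain. Its growth was then compared with that of cultures given vehicle alone, and inhibition was expressed relative to those controls.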
# [10] = NCI Yeast Anticancer Drug Screen. Data for the CLN2oe strain (AID 163);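 note: 0% = growth of vehicle-only control cultures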; conditions: S. cerevisiae CLN2oe strain, stronger effect = higher value
# Procedure, shortened: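 First, the altered yeast strain was treated with each compound; second, its growth was measured; finally, inhibition was derived by comparison with vehicle controls.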
# [11] = NCI Yeast Anticancer Drug Screen. Data for the wt2 strain (AID 169);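 note: 0% = growth of vehicle-treated yeast cultures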; conditions: S. cerevisiae wt2 strain growth inhibition, stronger effect = higher value
# Procedure, shortened: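 The panel's yeast strains carry defined changes in DNA repair or cell cycle genes. Each strain is grown with compound, and growth loss is scored relative to vehicle.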
# [12] = NCI Yeast Anticancer Drug Screen. Data for the mlh1 strain (AID 171);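 note: 0% = growth of vehicle-treated control cultures of the same strain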; conditions: S. cerevisiae mlh1 strain growth inhibition, stronger effect = higher value
# Procedure, shortened: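 Inhibition values reflect reduced yeast growth in the presence of compound, referenced to vehicle controls, using a strain chosen for its alteration in DNA repair or cell cycle control.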
# [13] = NCI Yeast Anticancer Drug Screen. Data for the sgs1 strain (AID 173);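 note: 0% = growth of vehicle-only control cultures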; conditions: S. cerevisiae sgs1 mutant, stronger effect = higher value
# Procedure, shortened: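 Vehicle-treated cultures served as reference for growth inhibition of a yeast strain altered in DNA damage repair or cell cycle control after compound exposure.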
# [14] = at 5.0 µM (retest, dose inferred, filed as 0.5)
# [15] = at 50.0 µM (retest, dose inferred, filed as 5.0)
structure (smiles),measurement,setting,value
Nc1ccccc1SSc1ccccc1N,growth inhibition,[1]; [14],27% (inactive) and 9% (inactive) and 56% (inactive)
same,growth inhibition,[1]; [15],99% (active) and -9% (inactive)
same,growth inhibition,[1]; at 50.0 µM,99.4% (active) and 99% (active) and 99.3% (active)
same,growth inhibition,[2]; [14],80% (active) and 18% (inactive) and 29% (inactive)
same,growth inhibition,[2]; [15],99% (active) and 0% (inactive)
same,growth inhibition,[2]; at 50.0 µM,99.5% (active) and 99.1% (active)
same,growth inhibition,[3]; [14],67% (inactive) and 13% (inactive) and 41% (inactive)
same,growth inhibition,[3]; [15],99% (active) and 12% (inactive)
same,growth inhibition,[3]; at 50.0 µM,99.3% (active)
same,growth inhibition,[4]; [14],17% (inactive) and 4% (inactive) and 13% (inactive)
same,growth inhibition,[4]; [15],99% (active) and 5% (inactive)
same,growth inhibition,[4]; at 50.0 µM,99.2% (active) and 98.8% (active)
same,growth inhibition,[5]; [14],87% (active) and 13% (inactive) and 89% (active)
same,growth inhibition,[5]; [15],99% (active) and 28% (inactive)
same,growth inhibition,[5]; at 50.0 µM,98.3% (active) and 99.1% (active)
same,growth inhibition,[6]; [14],80% (active) and 17% (inactive) and 46% (inactive)
same,growth inhibition,[6]; [15],99% (active) and 7% (inactive)
same,growth inhibition,[6]; at 50.0 µM,99.3% (active) and 99% (active)
c1ccc(N/N=C2\CC(c3ccccc3)Oc3ccccc32)cc1 (stereo not drawn),growth inhibition,[7]; at 1.2 µM,19% (inactive)
same,growth inhibition,[7]; at 3.7 µM,33% (inactive)
same,growth inhibition,[7]; at 11.0 µM,47% (inactive)
same,growth inhibition,[7]; at 33.0 µM,64% (inactive)
same,growth inhibition,[7]; at 100.0 µM,50% (inactive)
same,growth inhibition,[8]; at 1.2 µM,-3% (inactive)
same,growth inhibition,[8]; at 3.7 µM,-1% (inactive)
same,growth inhibition,[8]; at 11.0 µM,6% (inactive)
same,growth inhibition,[8]; at 33.0 µM,11% (inactive)
same,growth inhibition,[8]; at 100.0 µM,22% (inactive)
same,growth inhibition,[1]; at 1.2 µM,4% (inactive)
same,growth inhibition,[1]; at 3.7 µM,11% (inactive)
same,growth inhibition,[1]; [14],5% (inactive)
same,growth inhibition,[1]; at 11.0 µM,1% (inactive)
same,growth inhibition,[1]; at 33.0 µM,32% (inactive)
same,growth inhibition,[1]; [15],8% (inactive)
same,growth inhibition,[1]; at 50.0 µM,71.2% (active)
same,growth inhibition,[1]; at 100.0 µM,28% (inactive)
same,growth inhibition,[2]; at 1.2 µM,1% (inactive)
same,growth inhibition,[2]; at 3.7 µM,4% (inactive)
same,growth inhibition,[2]; [14],-2% (inactive)
same,growth inhibition,[2]; at 11.0 µM,9% (inactive)
same,growth inhibition,[2]; at 33.0 µM,14% (inactive)
same,growth inhibition,[2]; [15],23% (inactive)
same,growth inhibition,[2]; at 50.0 µM,31.4% (inactive)
same,growth inhibition,[2]; at 100.0 µM,13% (inactive)
same,growth inhibition,[9]; at 1.2 µM,0% (inactive)
same,growth inhibition,[9]; at 3.7 µM,4% (inactive)
same,growth inhibition,[9]; at 11.0 µM,10% (inactive)
same,growth inhibition,[9]; at 33.0 µM,52% (inactive)
same,growth inhibition,[9]; at 100.0 µM,72% (active)
same,growth inhibition,[10]; at 1.2 µM,0% (inactive)
same,growth inhibition,[10]; at 3.7 µM,1% (inactive)
same,growth inhibition,[10]; at 11.0 µM,1% (inactive)
same,growth inhibition,[10]; at 33.0 µM,12% (inactive)
same,growth inhibition,[10]; at 100.0 µM,17% (inactive)
same,growth inhibition,[4]; [14],-5% (inactive)
same,growth inhibition,[4]; [15],4% (inactive)
same,growth inhibition,[4]; at 50.0 µM,30.6% (inactive)
same,growth inhibition,[5]; at 1.2 µM,1% (inactive)
same,growth inhibition,[5]; at 3.7 µM,4% (inactive)
same,growth inhibition,[5]; [14],-24% (inactive)
same,growth inhibition,[5]; at 11.0 µM,15% (inactive)
same,growth inhibition,[5]; at 33.0 µM,39% (inactive)
same,growth inhibition,[5]; [15],27% (inactive)
same,growth inhibition,[5]; at 50.0 µM,53% (inactive)
same,growth inhibition,[5]; at 100.0 µM,39% (inactive)
same,growth inhibition,[11]; at 1.2 µM,0% (inactive)
same,growth inhibition,[11]; at 3.7 µM,-4% (inactive)
same,growth inhibition,[11]; at 11.0 µM,5% (inactive)
same,growth inhibition,[11]; at 33.0 µM,21% (inactive)
same,growth inhibition,[11]; at 100.0 µM,29% (inactive)
same,growth inhibition,[12]; at 1.2 µM,1% (inactive)
same,growth inhibition,[12]; at 3.7 µM,0% (inactive)
same,growth inhibition,[12]; at 11.0 µM,4% (inactive)
same,growth inhibition,[12]; at 33.0 µM,6% (inactive)
same,growth inhibition,[12]; at 100.0 µM,3% (inactive)
same,growth inhibition,[13]; at 1.2 µM,-1% (inactive)
same,growth inhibition,[13]; at 3.7 µM,0% (inactive)
same,growth inhibition,[13]; at 11.0 µM,5% (inactive)
same,growth inhibition,[13]; at 33.0 µM,18% (inactive)
same,growth inhibition,[13]; at 100.0 µM,24% (inactive)
same,growth inhibition,[6]; [14],-26% (inactive)
same,growth inhibition,[6]; [15],50% (inactive)
same,growth inhibition,[6]; at 50.0 µM,72.5% (active)
CCCCCCCCCCCC[N+](C)(C)Cc1ccccc1 (tested in a mixture with another compound),growth inhibition,[1]; [14],79% (active) and 69% (inactive) and 58% (inactive)
same,growth inhibition,[1]; [15],99% (active)
same,growth inhibition,[1]; at 50.0 µM,98% (active) and 99.6% (active) and 97.7% (active)
same,growth inhibition,[2]; [14],79% (active) and 55% (inactive) and 44% (inactive)
same,growth inhibition,[2]; [15],100% (active)
same,growth inhibition,[2]; at 50.0 µM,99.7% (active) and 99.8% (active) and 86.8% (active)
same,growth inhibition,[3]; [14],93% (active) and 95% (active) and 89% (active)
same,growth inhibition,[3]; [15],100% (active) and 99% (active)
same,growth inhibition,[3]; at 50.0 µM,99.7% (active) and 99.8% (active) and 99.5% (active)
same,growth inhibition,[4]; [14],66% (inactive) and 58% (inactive) and 61% (inactive)
same,growth inhibition,[4]; [15],99% (active)
same,growth inhibition,[4]; at 50.0 µM,98.5% (active) and 97.3% (active) and 96% (active)
same,growth inhibition,[5]; [14],93% (active) and 76% (active)
same,growth inhibition,[5]; [15],100% (active) and 99% (active)
same,growth inhibition,[5]; at 50.0 µM,99.8% (active) and 99.3% (active) and 98.3% (active)
same,growth inhibition,[6]; [14],94% (active) and 74% (active) and 78% (active)
same,growth inhibition,[6]; [15],100% (active)
same,growth inhibition,[6]; at 50.0 µM,99.5% (active) and 98.9% (active)
COc1cccc2c1C(=O)c1c(O)c3c(c(O)c1C2=O)CC(O)(C(=O)CO)CC3OC1CC(N)C(O)C(C)O1 (stereo not drawn),growth inhibition,[1]; [14],13% (inactive) and 24% (inactive) and 34% (inactive)
same,growth inhibition,[1]; [15],13% (inactive) and 18% (inactive) and 91% (active)
same,growth inhibition,[2]; [14],7% (inactive) and 6% (inactive) and 14% (inactive)
same,growth inhibition,[2]; [15],8% (inactive) and 10% (inactive) and 58% (inactive)
same,growth inhibition,[3]; [14],7% (inactive) and 16% (inactive) and 25% (inactive)
same,growth inhibition,[3]; [15],0% (inactive) and 4% (inactive) and 71% (active)
same,growth inhibition,[4]; [14],2% (inactive) and 8% (inactive) and 23% (inactive)
same,growth inhibition,[4]; [15],1% (inactive) and 4% (inactive) and 53% (inactive)
same,growth inhibition,[5]; [14],10% (inactive) and 15% (inactive) and 18% (inactive)
same,growth inhibition,[5]; [15],13% (inactive) and 16% (inactive) and 76% (active)
same,growth inhibition,[6]; [14],-5% (inactive) and 20% (inactive) and 42% (inactive)
same,growth inhibition,[6]; [15],-1% (inactive) and 3% (inactive) and 94% (active)
O=c1[nH]c(=O)n(CCCO)cc1F,growth inhibition,[7]; at 1.2 µM,-14% (inactive)
same,growth inhibition,[7]; at 3.7 µM,-7% (inactive)
same,growth inhibition,[7]; at 11.0 µM,-9% (inactive)
same,growth inhibition,[7]; at 33.0 µM,-10% (inactive)
same,growth inhibition,[7]; at 100.0 µM,-2% (inactive)
same,growth inhibition,[8]; at 1.2 µM,-13% (inactive)
same,growth inhibition,[8]; at 3.7 µM,-31% (inactive)
same,growth inhibition,[8]; at 11.0 µM,-24% (inactive)
same,growth inhibition,[8]; at 33.0 µM,-33% (inactive)
same,growth inhibition,[8]; at 100.0 µM,-18% (inactive)
same,growth inhibition,[1]; at 1.2 µM,-21% (inactive)
same,growth inhibition,[1]; at 3.7 µM,-11% (inactive)
same,growth inhibition,[1]; [14],42% (inactive)
same,growth inhibition,[1]; at 11.0 µM,-10% (inactive)
same,growth inhibition,[1]; at 33.0 µM,-12% (inactive)
same,growth inhibition,[1]; [15],44% (inactive)
same,growth inhibition,[1]; at 50.0 µM,34.4% (inactive)
same,growth inhibition,[1]; at 100.0 µM,-13% (inactive)
same,growth inhibition,[2]; at 1.2 µM,-36% (inactive)
same,growth inhibition,[2]; at 3.7 µM,-27% (inactive)
same,growth inhibition,[2]; [14],24% (inactive)
same,growth inhibition,[2]; at 11.0 µM,-41% (inactive)
same,growth inhibition,[2]; at 33.0 µM,-33% (inactive)
same,growth inhibition,[2]; [15],20% (inactive)
same,growth inhibition,[2]; at 50.0 µM,-38.6% (inactive)
same,growth inhibition,[2]; at 100.0 µM,-23% (inactive)
same,growth inhibition,[9]; at 1.2 µM,-29% (inactive)
same,growth inhibition,[9]; at 3.7 µM,-19% (inactive)
same,growth inhibition,[9]; at 11.0 µM,-20% (inactive)
same,growth inhibition,[9]; at 33.0 µM,-26% (inactive)
